About 8,800 targets were measured; listed, in parts, are those with a hit and a random draw of the rest. About 0.5% of all pairs of compound and target were hits.
Columns and labels:
Experiment in all cases: log2 fold change, soluble protein after heating vs DMSO (PISA); higher = thermal stabilisation; K562 lysate, 10 uM; active = over 0.2 and 3.5 SD of the protein, either way, in both replicates (recomputed)
[1] = compound: CC1=C2C(=CC=C1)N=C(N(C2=O)C3=CC=CC=C3C)CN4C=NC5=C(N=CN=C54)N
In short: (§1)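 Log-two fold change in thermal stability relative to solvent controls is reported from duplicates. For each sample, crude K562 extract from dounce-homogenised pellets in PBS pH 7.4 with 1 mM MgCl2, at 1 mg/mL protein, was treated with 10 μM compound for 30 min. Aliquots heated for 3 min across 48°C-58°C were pooled, brought to 0.5% NP-40 at 4°C and cleared at 21,000xg for 90 min. The supernatant was quantified by TMTpro 16plex LC-MS/MS with channel sums equalised.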

[2] = compound: Cc1sc2c(c1C)C(c1ccc(Cl)cc1)=N[C@@H](CC(=O)OC(C)(C)C)c1nnc(C)n1-2
In short: as §1

[3] = compound: C1=CC=C(C=C1)[C@H](COC2=CC3=C(C=C2)NC(=O)N3)NC(=O)C4=CC=CN(C4=O)CC5=CC(=C(C=C5)F)F
In short: as §1

[4] = compound: CC1=C(SC2=C1C(=N[C@H](C3=NN=C(N32)C)CC(=O)N)C4=CC=C(C=C4)Cl)C
In short: as §1

[5] = compound: c1ccc([C@@H]2C[C@H]2NC2CCNCC2)cc1
In short: as §1

Measured: log2 fold change

SNRPD2 (UniProt K7EJB5)
inactive: [1] 0.024 | [2] -0.047

STK17B (UniProt O94768)
Sequence of UniProt O94768 (O94768 whole entry, looked up): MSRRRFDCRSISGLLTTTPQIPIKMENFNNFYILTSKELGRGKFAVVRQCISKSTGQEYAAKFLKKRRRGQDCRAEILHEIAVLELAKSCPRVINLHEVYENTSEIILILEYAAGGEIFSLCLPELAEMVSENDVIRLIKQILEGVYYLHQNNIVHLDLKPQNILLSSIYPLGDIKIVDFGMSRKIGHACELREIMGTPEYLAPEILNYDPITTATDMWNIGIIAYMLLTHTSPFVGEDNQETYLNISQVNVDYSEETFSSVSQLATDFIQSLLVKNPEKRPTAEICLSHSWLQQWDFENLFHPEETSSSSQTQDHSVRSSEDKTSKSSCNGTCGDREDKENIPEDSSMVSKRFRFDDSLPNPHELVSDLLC
inactive: [2] -0.029

SMIM1 (UniProt B2RUZ4)
Sequence of UniProt B2RUZ4 (B2RUZ4 whole entry, looked up): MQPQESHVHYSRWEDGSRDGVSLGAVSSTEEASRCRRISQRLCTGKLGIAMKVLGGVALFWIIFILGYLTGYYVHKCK
inactive: [3] 0.053 | [4] -0.054 | [5] -0.028

SNUPN (UniProt O95149)
Sequence of UniProt O95149 (O95149 whole entry, looked up): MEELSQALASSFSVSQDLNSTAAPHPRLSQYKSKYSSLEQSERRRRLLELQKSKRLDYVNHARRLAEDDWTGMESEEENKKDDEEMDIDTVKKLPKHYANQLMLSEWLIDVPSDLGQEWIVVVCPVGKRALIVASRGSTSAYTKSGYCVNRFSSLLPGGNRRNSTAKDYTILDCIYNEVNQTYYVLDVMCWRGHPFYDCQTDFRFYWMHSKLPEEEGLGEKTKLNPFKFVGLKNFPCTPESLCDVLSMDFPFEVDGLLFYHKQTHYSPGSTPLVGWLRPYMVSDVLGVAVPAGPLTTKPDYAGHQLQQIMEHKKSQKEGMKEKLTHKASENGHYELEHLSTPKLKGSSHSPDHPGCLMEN
inactive: [3] -0.013 | [4] -0.018 | [1] 0.047 | [5] -0.02

SSX5 isoform 2 (UniProt O60225)
Sequence of UniProt O60225 (O60225 whole entry, looked up): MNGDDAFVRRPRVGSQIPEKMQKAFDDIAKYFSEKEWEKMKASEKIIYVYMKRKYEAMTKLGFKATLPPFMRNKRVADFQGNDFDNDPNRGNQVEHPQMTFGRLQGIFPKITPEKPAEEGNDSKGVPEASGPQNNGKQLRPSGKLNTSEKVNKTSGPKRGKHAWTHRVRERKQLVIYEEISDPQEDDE
inactive: [3] 0.022 | [4] 0.03 | [1] -0.157 | [5] -0.253

SLCO4A1 (UniProt Q96BD0)
Sequence of UniProt Q96BD0 (Q96BD0 whole entry, looked up): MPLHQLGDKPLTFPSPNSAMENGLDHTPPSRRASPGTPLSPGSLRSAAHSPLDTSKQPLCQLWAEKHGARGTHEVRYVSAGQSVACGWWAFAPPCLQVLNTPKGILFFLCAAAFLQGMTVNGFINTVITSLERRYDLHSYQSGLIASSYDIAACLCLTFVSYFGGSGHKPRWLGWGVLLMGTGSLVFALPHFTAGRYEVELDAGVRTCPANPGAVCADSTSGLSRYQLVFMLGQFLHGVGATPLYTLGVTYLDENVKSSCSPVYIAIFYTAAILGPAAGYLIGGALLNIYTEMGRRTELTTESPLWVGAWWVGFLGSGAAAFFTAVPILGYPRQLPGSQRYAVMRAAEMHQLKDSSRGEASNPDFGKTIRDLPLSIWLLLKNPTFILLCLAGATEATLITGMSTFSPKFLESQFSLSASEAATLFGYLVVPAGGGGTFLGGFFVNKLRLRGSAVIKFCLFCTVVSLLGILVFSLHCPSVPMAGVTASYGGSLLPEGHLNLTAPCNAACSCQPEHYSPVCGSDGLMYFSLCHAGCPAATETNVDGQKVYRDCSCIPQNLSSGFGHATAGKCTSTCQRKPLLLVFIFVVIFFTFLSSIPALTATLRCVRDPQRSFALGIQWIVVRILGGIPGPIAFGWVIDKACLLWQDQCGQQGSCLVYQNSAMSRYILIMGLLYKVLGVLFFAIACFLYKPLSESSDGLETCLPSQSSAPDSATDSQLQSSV
inactive: [3] 0.203 | [4] -0.372 | [5] -0.013

SZT2 (UniProt Q5T011)
inactive: [3] -0.285 | [4] -0.066 | [2] -0.148 | [5] 0.105

SLC22A18 (UniProt Q96BI1)
Sequence of UniProt Q96BI1 (Q96BI1 whole entry, looked up): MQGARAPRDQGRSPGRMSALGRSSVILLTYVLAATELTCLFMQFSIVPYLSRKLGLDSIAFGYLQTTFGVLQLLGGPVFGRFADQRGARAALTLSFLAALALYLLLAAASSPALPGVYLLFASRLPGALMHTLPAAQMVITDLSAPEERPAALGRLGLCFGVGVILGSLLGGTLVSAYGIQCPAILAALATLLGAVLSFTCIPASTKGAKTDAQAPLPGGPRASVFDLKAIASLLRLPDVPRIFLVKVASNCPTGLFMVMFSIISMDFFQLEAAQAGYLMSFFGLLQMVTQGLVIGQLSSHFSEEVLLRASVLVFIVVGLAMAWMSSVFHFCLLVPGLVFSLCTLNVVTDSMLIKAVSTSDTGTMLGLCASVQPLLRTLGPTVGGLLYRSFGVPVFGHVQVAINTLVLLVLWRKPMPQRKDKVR
inactive: [3] 0.07 | [4] 0.048 | [1] -0.036 | [5] -0.088

SLC12A6 isoform 2 (UniProt Q9UHW9)
Sequence of UniProt Q9UHW9 (Q9UHW9 whole entry, looked up): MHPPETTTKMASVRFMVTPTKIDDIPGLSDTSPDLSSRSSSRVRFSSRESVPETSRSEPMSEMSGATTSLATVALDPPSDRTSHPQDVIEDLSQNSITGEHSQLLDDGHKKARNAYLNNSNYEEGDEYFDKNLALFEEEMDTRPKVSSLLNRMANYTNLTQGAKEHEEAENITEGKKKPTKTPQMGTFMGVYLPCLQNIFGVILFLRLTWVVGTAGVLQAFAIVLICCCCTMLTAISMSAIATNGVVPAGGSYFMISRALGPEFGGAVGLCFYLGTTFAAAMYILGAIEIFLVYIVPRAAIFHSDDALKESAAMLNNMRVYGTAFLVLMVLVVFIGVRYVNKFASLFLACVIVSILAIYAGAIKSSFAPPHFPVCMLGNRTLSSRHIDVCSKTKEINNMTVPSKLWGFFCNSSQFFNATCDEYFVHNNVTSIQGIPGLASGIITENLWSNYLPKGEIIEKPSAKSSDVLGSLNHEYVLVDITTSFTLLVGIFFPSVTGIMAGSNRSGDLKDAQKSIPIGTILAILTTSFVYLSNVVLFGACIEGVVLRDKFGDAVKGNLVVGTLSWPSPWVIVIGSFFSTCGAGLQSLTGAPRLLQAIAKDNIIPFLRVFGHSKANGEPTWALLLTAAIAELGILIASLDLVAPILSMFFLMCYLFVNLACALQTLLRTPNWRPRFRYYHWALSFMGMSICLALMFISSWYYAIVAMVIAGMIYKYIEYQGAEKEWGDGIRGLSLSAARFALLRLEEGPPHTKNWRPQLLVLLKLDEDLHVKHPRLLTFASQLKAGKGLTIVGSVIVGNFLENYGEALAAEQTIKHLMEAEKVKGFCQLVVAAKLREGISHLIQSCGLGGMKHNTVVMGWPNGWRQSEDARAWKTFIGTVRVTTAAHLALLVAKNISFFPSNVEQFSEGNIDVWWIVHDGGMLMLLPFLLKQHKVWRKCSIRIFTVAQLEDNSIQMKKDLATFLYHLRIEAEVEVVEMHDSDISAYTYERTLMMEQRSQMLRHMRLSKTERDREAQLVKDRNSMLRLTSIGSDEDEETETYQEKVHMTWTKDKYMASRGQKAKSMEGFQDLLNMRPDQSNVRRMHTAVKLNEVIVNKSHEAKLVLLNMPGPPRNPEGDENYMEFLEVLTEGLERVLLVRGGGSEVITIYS
inactive: [2] -0.179

STN1 (UniProt Q9H668)
Sequence of UniProt Q9H668 (Q9H668 whole entry, looked up): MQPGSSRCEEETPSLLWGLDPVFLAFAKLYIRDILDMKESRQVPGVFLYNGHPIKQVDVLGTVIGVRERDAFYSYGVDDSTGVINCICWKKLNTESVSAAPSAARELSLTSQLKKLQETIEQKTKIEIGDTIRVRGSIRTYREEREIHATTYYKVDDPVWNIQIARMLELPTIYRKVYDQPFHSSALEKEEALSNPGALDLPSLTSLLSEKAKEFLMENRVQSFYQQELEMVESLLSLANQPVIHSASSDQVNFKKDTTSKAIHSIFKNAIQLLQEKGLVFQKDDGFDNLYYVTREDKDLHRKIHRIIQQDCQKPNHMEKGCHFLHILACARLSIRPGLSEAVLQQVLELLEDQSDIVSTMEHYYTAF
inactive: [3] -0.125 | [4] 0.073 | [1] -0.115 | [5] -0.049
